The text below walks through data of PubChem BioAssay AID2551 (National Center for Advancing Translational Sciences (NCATS), 2010).

Structures are written as SMILES. Screen size: about 310,000 compounds; about 17,000 (5.5%) were called active. A call without a number means that no potency is given here. Roughly 11% stayed inconclusive and do not appear here. The call rests on the fitted dose curve; in most records, active means well fitted inhibition curve with a large enough effect; inconclusive means small, poorly fitted or top-dose-only effect, or effect the other way; inactive means no such curve, though single readings can be large or run the other way. Only a selection was taken, and actives are over-represented in it overall.
Potency means the concentration at half of the fitted maximal effect.

The target in this assay is Nuclear receptor ROR-gamma (Mus musculus) (UniProt P51450). As to the kind of experiment: qHTS for inhibitors of ROR gamma transcriptional activity. Further: nearly all actives have a fitted effect of over 60% in size. The following applies: Drosophila S2 Gal4-RORgamma UAS-luciferase reporter, 20 h; series mostly up to 53.6 µM. The method in brief: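 Drosophila Schneider cells stably carrying a metallothionein-driven Gal4 DBD–ROR gamma fusion and a UAS-Photinus luciferase reporter were exposed to compound for 1 hr, then induced with copper sulfate (700 uM final) for 20 hr at ambient temperature before luminescence reading.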
Chain of Nuclear receptor ROR-gamma (Mus musculus) (P51450 whole entry, looked up, the tested form may be a part): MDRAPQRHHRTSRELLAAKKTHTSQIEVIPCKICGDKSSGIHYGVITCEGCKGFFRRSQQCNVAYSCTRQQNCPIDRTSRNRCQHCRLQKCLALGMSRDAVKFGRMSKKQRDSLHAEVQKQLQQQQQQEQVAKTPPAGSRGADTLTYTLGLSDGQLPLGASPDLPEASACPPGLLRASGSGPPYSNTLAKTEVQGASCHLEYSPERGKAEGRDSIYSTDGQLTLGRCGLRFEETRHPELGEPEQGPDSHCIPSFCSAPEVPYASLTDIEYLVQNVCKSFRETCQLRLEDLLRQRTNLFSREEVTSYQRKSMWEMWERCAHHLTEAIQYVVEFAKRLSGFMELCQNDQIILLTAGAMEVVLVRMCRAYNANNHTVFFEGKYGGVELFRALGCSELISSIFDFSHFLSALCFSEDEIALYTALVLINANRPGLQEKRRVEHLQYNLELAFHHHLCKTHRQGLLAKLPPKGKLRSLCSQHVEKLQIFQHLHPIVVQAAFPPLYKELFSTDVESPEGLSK
Background: qHTS replaces the single test concentration by a dilution series.
Consider `COC(=O)c1ccc(COC(=O)c2cnc(Cl)c(Cl)c2)cc1`, for which the Potency result is “inactive”. Same read-out and setting: with `Cc1ccccc1NC(=S)NNC(=O)c1cccc(Br)c1` the figure was 11.2 µM (active). `CN(C(=O)c1ccno1)c1nnc(-c2cccnc2)s1`: the Potency result was “inactive”. The same measure, in the same setting: in the case of `Cc1ccccc1-n1c(C)cc(/C=N/NC(=O)c2ccc(CN3CCOCC3)cc2)c1C` it was 10 µM (active); in that of `C=CCNC(=O)c1csc(-c2ccccc2)n1`, “inactive”. Consider `Cc1noc(C)c1/C=N/Nc1ccc2ccccc2n1`, for which the Potency result was “inactive”. The same measure, in the same setting: in the case of `Cc1c(NC(=O)c2cccnc2)c(=O)n(-c2ccccc2)n1C` it was “inactive”; in that of `Cc1[nH]n(-c2ccccc2)c(=O)c1N=Nc1ccccc1C(=O)N1CCCCC1`, “inactive”; in that of `CCOc1ccc(N(CC(=O)Nc2cccc(OC)c2)S(C)(=O)=O)cc1`, “inactive”. On the same count and under the same terms, with `COc1ccc(NC(=S)NCC2CCN(c3ccc(OC)cc3)C2)cc1` (stereo not drawn) the figure was 3.16 µM (active); with `N#Cc1c(Cl)nc(-c2cccnc2)nc1-c1ccccc1`, “inactive”; with `COc1cc(/C=N/NC(=O)c2cc(C)n(-c3ccc(F)cc3)c2C)cc(OC)c1O`, “inactive”.

Regarding `CCn1c(C(C)C)n[nH]c1=S`, the Potency entry is “inactive”.

As for `COc1ccc(CC(=O)N2N=C(C)CC2(O)C(F)(F)F)cc1` (stereo not drawn), the Potency was 7.94 µM (active). Still for that read-out and setting: with `Cn1nnnc1SCC(=O)NNC(=O)c1ccc(Br)cc1` the entry was “inactive”; with `Cc1ccc2cc(/C=N/Nc3ccc(C(=O)O)cc3)c(Cl)nc2c1`, “inactive”; with `COc1c(Cl)cc(C(=O)Nc2ccc(Cl)cn2)cc1Cl`, “inactive”. As to `COc1ccc(/C=C/C(=O)Nc2cccnc2)cc1OC`, the Potency result is “inactive”. The same measure, in the same setting: in the case of `COCCN(CC(=O)Nc1ccccc1C)S(=O)(=O)c1ccc(S(=O)(=O)N2CCCC2)cc1` it was “inactive”; in that of `C[C@@H]1CC[C@@]2(OC1)O[C@H]1C[C@H]3[C@@H]4CC=C5C[C@@H](O)[C@H](O)C[C@]5(C)C4CC[C@]3(C)[C@H]1[C@@H]2C` (stereo partly drawn), “inactive”; in that of `CCOc1ccc(OCCSc2nc3ccccc3n2CC(=O)O)cc1`, “inactive”. For the compound `Cc1ccc(NC(=O)c2cc(-c3ccc(C)o3)nc3ccccc23)nc1`, the activity change, negative = inhibition is -10.5% [at 0.365 µM] (inactive). For the compound `CCC(C)c1ccccc1NC(=O)CN(C)CC(=O)Nc1ccccc1SC` (stereo not drawn), the Potency is 15.8 µM (active).

Take `COc1ccc(CCN(C)C(=O)C23CC4CC(CC(Cl)(C4)C2)C3)cc1OC`: the Potency result was “inactive”. As to `Cc1nc(CN(C)C(=O)CC2C(=O)NCCN2Cc2ccc(F)cc2)cs1` (stereo not drawn), the Potency result was “inactive”. Still for that read-out and setting: in the case of `COc1ccc(C(=O)ON=C2c3ccccc3-c3ccccc32)cc1OC` it was “inactive”; in that of `O=S(=O)(Cc1nnnn1-c1ccc(Br)cc1)c1ccc(F)cc1`, “inactive”; in that of `Cc1ccc(NC(=O)CSc2nnc(CNC(=O)c3ccccc3F)o2)cc1Cl`, “inactive”.

`O=S(=O)(NC1CCCC1)c1ccc(-n2cnnn2)cc1`: the Potency entry was “inactive”. On to `COc1ccc(C(=O)C[n+]2ccc(C)cc2)cc1`, for which the Potency result is “inactive”.

As for `CCOc1ccc(/C=N/Nc2nncc(-c3ccccc3)n2)cc1OC`, the Potency entry is “inactive”. For `Cc1ccc(C(CNC(=O)Nc2cccc(C)c2)N2CCN(C)CC2)cc1` (stereo not drawn), the Potency entry was “inactive”. `CCOc1cc(C)c(S(=O)(=O)NCc2ccccn2)cc1C`: the activity change, negative = inhibition was -29.6% [at 1.91 µM] (inactive). For `COCCNC(=O)C(c1ccc(C)cc1)N(C(=O)CCC(=O)Nc1ccccn1)c1cccc(C)c1` (stereo not drawn), the Potency entry was “inactive”.

With `O=C(NNC(=O)c1ccco1)Nc1ccccc1`, the Potency result is “inactive”.

For the compound `Fc1cc(Br)ccc1NC(=S)Nc1cccnc1`, the Potency entry is “inactive”.

Turning to `OC(CNCCc1ccc(Cl)cc1Cl)COc1ccccc1` (stereo not drawn), the Potency result is “inactive”. On the same count and under the same terms, in the case of `CCOC(=O)C1CCN(Cc2nnc(-c3cccc(Br)c3)o2)CC1` it was “inactive”. `COc1ccc(CCNC(=O)C2CCCN2C(=O)Nc2ccccc2)cc1OC` (stereo not drawn): the Potency entry is “inactive”. Regarding `O=C(NNC(=S)Nc1ccc(F)cc1)[C@H]1C[C@@H]1c1ccccc1`, the Potency result was “inactive”. Take `Cc1ccc(CNCc2ccc3c(c2)OCO3)c(C)c1`: the Potency entry was “inactive”. As for `COC(=O)N(NC(=O)C(O)(C(C)C)C(C)C)c1ccccc1`, the Potency entry was “inactive”. Same read-out and setting: with `Cc1ccc(N(Cc2cc3ccccc3[nH]c2=O)C(=O)c2cccs2)cc1` the entry was “inactive”; with `O=C(CCc1nnc2ccc(NCCCN3CCCC3=O)nn12)NCc1ccccc1Cl`, “inactive”; with `Cc1ccc(SCc2c(C(=O)N/N=C/C3CC=CCC3)nnn2-c2nonc2N)cc1` (stereo not drawn), “inactive”. On the same count and under the same terms, with `O=C(Cc1ccc(F)cc1)N/N=C/c1ccc2c(c1)OCO2` the entry was “inactive”. On the same count and under the same terms, in the case of `COc1ccc(Cl)cc1CSc1ncn[nH]1` it was “inactive”; in that of `CCCCC1S/C(=N/N=C/c2cccs2)NC1=O` (stereo not drawn), 0.112 µM (active). As to `Cc1ccc(-n2nc3c(c2NC(=O)c2ccc4c(c2)OCO4)CSC3)c(C)c1`, the Potency entry is “inactive”.

On to `O=c1cc(-c2ccc(O)c(O)c2)oc2cccc(O)c12`, for which the Potency is 14.1 µM (active).

Take `Cc1[nH]c(C)c(S(=O)(=O)N2CCN(c3cccc(C(F)(F)F)c3)CC2)c1C(=O)N1CCCC1`: the Potency entry was “inactive”. As for `Cc1noc(C)c1C(=O)NCCc1ccc(S(N)(=O)=O)cc1`, the Potency result is “inactive”. With `CCOc1cc(C2/C(=C(/O)c3ccc(S(=O)(=O)N4CCCCC4)cc3)C(=O)C(=O)N2CCOC)ccc1O` (stereo not drawn), the Potency result was “inactive”. For the compound `O=C(CS(=O)(=O)Cc1ccccc1)NCC1CCCO1` (stereo not drawn), the Potency entry is “inactive”. With `CCn1c(C)c(C)c2cc(C(=O)N3CCN(c4cccc(C)c4C)CC3)ccc21`, the Potency entry was “inactive”. Take `Nc1nnn(CC(=O)N/N=C/c2ccccc2)n1`: the Potency result is “inactive”. Turning to `O=C(C1CCCN(S(=O)(=O)c2ccc([N+](=O)[O-])cc2)C1)N1CCCCC1` (stereo not drawn), the Potency result was “inactive”. For the compound `COc1ccc(-c2nonc2NC(=O)c2oc3ccc(F)cc3c2C)cc1OC`, the Potency result is “inactive”. Consider `CC(=O)Nc1cccc(C(=O)Nc2nc(C)cs2)c1`, for which the Potency entry was “inactive”. In the case of `O=C(c1cn(-c2ccccc2)nc1-c1cc2ccccc2oc1=O)N1CCOCC1`, the Potency entry is “inactive”. `C=CCN1C(=NC(=O)COc2ccccc2)SC2CS(=O)(=O)CC21` (stereo not drawn): the Potency entry is “inactive”. Regarding `Cc1c(C)c(C)c2[nH]c(=S)[nH]c2c1C`, the Potency was 2.82 µM (active). Still for that read-out and setting: with `COc1ccc(-c2csc3nc(-c4ccccc4F)oc(=O)c23)cc1OC` the figure was 11.2 µM (active); with `CCc1ccc(NC(=O)Cn2nc(C)c([N+](=O)[O-])c2C)cc1`, “inactive”; with `COc1ccc(-c2nnc3n2CCCCC3)cc1`, “inactive”.

Turning to `O=C(N/N=C/c1sc(N2CCCCC2)nc1-c1cccs1)c1cccnc1`, the Potency was 7.94 µM (active). Same read-out and setting: with `Cc1cnc(NC(=O)CSc2c(Cl)cccc2Cl)s1` the entry was “inactive”.

In the case of `CC(=O)c1ccc(N2CCN(C(=O)C3CCN(S(=O)(=O)c4ccc5c(c4)CC(C)N5C(=O)C4CC4)CC3)CC2)cc1` (stereo not drawn), the Potency entry is “inactive”. Take `O=C(O)c1cc([N+](=O)[O-])c(Nc2cccc3ccccc23)c([N+](=O)[O-])c1`: the Potency result was “inactive”. For the compound `NNC(=O)c1nnn(-c2nonc2N)c1CN1CCCC1`, the Potency entry was “inactive”.

Regarding `O=C(Nc1nnc(C2COc3ccccc3O2)o1)c1ccc(F)cc1` (stereo not drawn), the Potency was 0.562 µM (active). On the same count and under the same terms, in the case of `O=C(CCCO)N/N=C/c1cc(Br)ccc1O` it was 3.98 µM (active); in that of `CCCOc1ccc(CNC(=O)C2CCN(c3nn4c(=O)cc(C)nc4s3)CC2)cc1`, “inactive”. Consider `CCOC(=O)CSc1nnc(-c2ccncc2)o1`, for which the Potency result is “inactive”. With `O=C(COCc1cc(-c2ccc3c(c2)OCO3)on1)N1CCN(c2cccc(Cl)c2)CC1`, the Potency entry is “inactive”. With `O=C(NCc1ccc2c(c1)OCO2)c1ccc2c(c1)C(=O)N(CC1CCCO1)C2=O` (stereo not drawn), the Potency result is “inactive”. Still for that read-out and setting: with `Nn1cnnc1N/N=C/c1cc([N+](=O)[O-])c(Cl)cc1Cl` the figure was 11.2 µM (active); with `COc1cc(OC)nc(S(C)(=O)=O)n1`, “inactive”.

Consider `COc1ccc(OCCC(=O)c2ccc(OC)cc2)cc1`, for which the Potency entry is “inactive”. On the same count and under the same terms, with `O=C1Nc2cc(C(=O)N3CCN(c4ccc(F)cc4)CC3)ccc2NC1CSCc1cccc(F)c1` (stereo not drawn) the entry was “inactive”; with `CCOC(=O)CNC(=O)CSc1nnc(COc2ccc(Cl)cc2)n1CC`, 7.94 µM (active). Same read-out and setting: in the case of `Cc1ccc(/C=C2/SC(=S)N(CCC(=O)NCCCN3CCOCC3)C2=O)cc1` it was “inactive”. Consider `Cc1ccc(C(=O)CSc2ccccc2C(=O)O)cc1`, for which the Potency is 10 µM (active). Turning to `Cc1ccc2nc(-c3ccc(NC(=O)CN(C)S(=O)(=O)c4ccccc4)cc3)sc2c1`, the Potency was 2 µM (active).

As for `c1ccc(-c2cc(N3CCCCC3)c3ccccc3n2)cc1`, the Potency was 14.1 µM (active).

In the case of `CN(CCC1CCOCC1)C(=O)CC1C(=O)NCCN1Cc1cccc(F)c1` (stereo not drawn), the Potency result is “inactive”. The same measure, in the same setting: in the case of `O=C(CO/N=C/c1ccccc1OC(F)F)NC1CCCC1` it was “inactive”.

In the case of `O=C(CCC(=O)Nc1ccccc1)N/N=C/c1ccccc1F`, the Potency result was “inactive”. For `Cc1cc(C)nc(-n2nc(C)cc2NC(=O)c2ccc(F)cc2F)n1`, the Potency was 0.178 µM (active). With `O=C(C/C(=N\NC(=O)c1ccccc1Br)C(F)(F)F)c1cccs1`, the Potency is 14.1 µM (active). For `COc1ccccc1NC(=S)NC(=O)C(C)C`, the Potency was 5.01 µM (active). In the case of `O=c1c(-c2cccc(Cl)c2)c[nH]n1-c1ccccc1`, the Potency result was “inactive”.

For the compound `CCN(CC(=O)N1CCCC1)S(=O)(=O)c1ccc(F)cc1`, the Potency result is “inactive”. The same measure, in the same setting: in the case of `CC(C)CCN1NC2(CCC(C)CC2)NC1=S` (stereo not drawn) it was 7.08 µM (active); in that of `COc1cc(C(=O)NCC2(c3ccccc3)CCCC2)ccc1OC(C)C`, “inactive”; in that of `NC(=O)c1ccc(NC(=O)COC(=O)C(Cc2ccccc2)NC(=O)c2ccccc2)cc1` (stereo not drawn), “inactive”.

For the compound `C=CCn1c(COc2ccccc2)nnc1SCC(=O)NCC(=O)OCC`, the Potency entry was “inactive”. Still for that read-out and setting: in the case of `CCOc1ccc(C(C(=O)NCCOC)N(CCOC)C(=O)CCC(=O)Nc2ccccn2)cc1` (stereo not drawn) it was “inactive”; in that of `Cc1ccc(NS(=O)(=O)c2ccc(-c3ccc(=O)[nH]n3)o2)c(C)c1`, “inactive”. As for `O=C(COc1ccc(-n2cnnn2)cc1)Nc1ccccc1Cl`, the Potency result was “inactive”. Still for that read-out and setting: in the case of `O=C(Cc1ccc(Cl)c(Cl)c1)Nc1ccc(SC(F)F)cc1` it was “inactive”.

With `Brc1ccc(OCCn2ccnc2)cc1`, the Potency entry was “inactive”. On the same count and under the same terms, with `CC(C)Oc1ccc(CCc2n[nH]c(=S)n2Cc2ccccc2)cc1` the figure was 3.16 µM (active). The same measure, in the same setting: in the case of `Cc1ccccc1NC(=O)Cn1cc(C(=O)C2CC2)c2ccccc21` it was “inactive”; in that of `O=C(c1ccccc1)N1N=C(c2ccccc2O)CC1c1ccc(Br)cc1` (stereo not drawn), “inactive”; in that of `COc1ccc(Cl)cc1NS(=O)(=O)c1cccc(C(=O)NCC2CCCO2)c1` (stereo not drawn), “inactive”. On the same count and under the same terms, with `Cc1nc2ccccc2nc1N/N=C/c1ccc(O)cc1O` the figure was 11.2 µM (active). As for `Nc1c(Cl)cc(-c2csc(N3CCCC3c3nc4cc(Cl)c(Cl)cc4n3CCOCCO)n2)cc1Cl` (stereo not drawn), the Potency is 14.1 µM (active).
